# Results as given in PubChem BioAssay AID1211 (NMMLSC, 2008).
# Active and inactive are the calls of the source. How the calls were made is not given here.
# Target: Estrogen receptor (Homo sapiens) (UniProt P03372)
# Assay: displacement of fluorescent estrogen from ERalpha – cell-based, Cos7 ERalpha-GFP, flow cytometry, primary screen (AID 1211);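 further: 0% = DMSO vehicle wells and 100% = no E2-Alexa633 signal left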
# Details: fluorescent ligand competition, at 10 µM, hits give high values
# Chain of Estrogen receptor (Homo sapiens) (P03372 whole entry, looked up): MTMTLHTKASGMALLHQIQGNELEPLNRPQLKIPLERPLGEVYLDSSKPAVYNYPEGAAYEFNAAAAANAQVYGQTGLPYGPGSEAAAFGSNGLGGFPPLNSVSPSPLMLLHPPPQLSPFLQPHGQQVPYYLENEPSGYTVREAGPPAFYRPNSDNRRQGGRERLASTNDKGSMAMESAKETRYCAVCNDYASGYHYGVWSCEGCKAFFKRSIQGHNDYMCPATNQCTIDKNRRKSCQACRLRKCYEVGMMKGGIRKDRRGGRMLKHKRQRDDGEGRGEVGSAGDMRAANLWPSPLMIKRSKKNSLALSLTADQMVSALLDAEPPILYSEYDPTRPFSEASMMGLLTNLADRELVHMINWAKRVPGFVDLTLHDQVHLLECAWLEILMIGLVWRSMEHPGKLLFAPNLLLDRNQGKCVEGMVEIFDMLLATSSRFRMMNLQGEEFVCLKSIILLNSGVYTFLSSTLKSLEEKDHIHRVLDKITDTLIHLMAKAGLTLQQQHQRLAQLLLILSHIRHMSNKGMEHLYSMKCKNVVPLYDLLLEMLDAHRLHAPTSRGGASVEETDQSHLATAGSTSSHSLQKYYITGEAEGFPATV
row,SMILES,inhibition of ligand binding
1,O=C(CSc1nnc(SCC(=O)c2ccco2)s1)c1ccco1,14% (inactive)
2,O=Cc1cn(-c2ccccc2)nc1-c1cc2c(ccc3ccccc32)oc1=O,40% (inactive)
3,O=c1c2c([nH]c3ccccc13)C(=C1CCCC1)CC2,0% (inactive)
4,CC1(N2CCOCC2)CC2(O)C(=[N+]1[O-])CCc1nonc12 (centres undefined),34% (inactive)
5,O=C1N/C(=C\c2ccc(O)cc2)C(=O)c2ccccc21,30% (inactive)
6,Oc1ccc(-c2csc(-c3c[nH]c4ccccc34)n2)c(O)c1,57% (inactive)
7,CN1CCC(=NNC(=O)c2cn(-c3ccccc3)nc2-c2ccccc2)CC1,3% (inactive)
8,Cn1nc([N+](=O)[O-])c2c(-c3nc4ccccc4s3)c(N)n(C3CCCCC3)c2c1=O,30% (inactive)
9,Cc1ccc(Oc2cc(N3CCOCC3)nc(-c3ccccc3)n2)cc1,13% (active)
10,CC(C)CC(=O)Nc1ccc(C(=O)COc2ccc(-c3nnco3)cc2)cc1,28% (inactive)
11,O=c1cc(-c2ccco2)oc2c1ccc1ccccc12,48% (inactive)
12,NC(=S)n1[nH]c(-c2ccc([N+](=O)[O-])cc2)c(N=Nc2ccc(O)cc2)c1=O,10% (inactive)
13,Nc1ccc2nc(-c3cccs3)[nH]c2c1,10% (inactive)
14,Cc1ccnc(NS(=O)(=O)c2ccc(NC(=O)Cc3cccs3)cc2)n1,31% (inactive)
15,CCCSc1nc(C)c(-c2csc(C(C#N)=C3CCCC3)n2)cc1C#N,37% (inactive)
16,O=C(Nc1ccc(O)cc1C(=O)O)c1ccc2c(c1)C(=O)N(Cc1ccco1)C2=O,33% (active)
17,Cc1cc(C)c(C(=O)COc2cccnc2[N+](=O)[O-])cc1C,19% (inactive)
18,Cc1cc(NC(=O)CSc2cn(CCNC(=O)c3ccc(Cl)cc3)c3ccccc23)no1,15% (inactive)
19,COCCOC(=O)c1[nH]c2c(c1C)C(=O)CC(c1ccco1)C2 (centres undefined),2% (inactive)
20,Cc1cc(C(=O)O)ccc1-n1c(C)ccc1C,43% (inactive)

row,SMILES,inhibition of ligand binding
1,c1ccc(OCc2nnc3sc(C4COc5ccccc5O4)nn23)cc1 (centres undefined),0% (inactive)
2,COc1cccc([C@@H]2Oc3ccc(OC)cc3C(=O)[C@H]2O)c1,37% (inactive)
3,CC1(C)CC(=O)c2c(oc3cc(O)c(O)cc23)C1,20% (inactive)
4,CCOc1cccc2cc(-c3cn4cc(C)ccc4n3)c(=O)oc12,52% (inactive)
5,CN(C)CC(=O)N1c2ccccc2CCc2ccc(NC(=O)c3ccc(N)cc3)cc21,44% (inactive)
6,O=C(Nc1nccs1)c1ccc2nccnc2c1,33% (inactive)
7,Nc1ccc2oc(-c3ccc4nc[nH]c4c3)nc2c1,31% (inactive)
8,O=c1oc2ccccc2cc1-c1ccc(O)cc1,60% (inactive)
9,COc1ccc(C2Nc3ccccc3C(=O)N2Cc2ccccc2)cc1Cn1nnc2ccccc21 (centres undefined),54% (inactive)
10,O=C1/C(=C\c2ccco2)SC(=S)N1c1ccc(O)cc1,61% (inactive)
11,Nc1ccc(-c2nc3ccc([N+](=O)[O-])cc3[nH]2)cc1,36% (active)
12,COc1cccc(-n2nnnc2SCC(=O)Nc2ccc(C(C)=O)cc2)c1,38% (inactive)
13,Cc1nn(-c2ccccc2)c(/N=C/c2ccc(O)cc2)c1-c1ccccc1,77% (active)
14,COc1ccc(NC(=O)C(NC(=O)c2ccc(=O)[nH]c2)c2ccc(C)cc2)cc1 (centres undefined),4% (inactive)
15,Nc1nc(-c2ccc3c(c2)NC(=O)CO3)cs1,32% (inactive)
16,Cc1noc(C)c1COC(=O)c1cc2c3ccccc3n(C)c2s1,41% (inactive)
17,CCOC(=O)c1c(/N=C/c2ccc(O)cc2O)sc2c1CCC2,58% (inactive)
18,CC1CC(C(F)(F)C(F)(F)F)n2nc(C(=O)O)cc2N1 (centres undefined),9% (inactive)
19,C/C(N)=C(/C#N)C(=O)CSc1nnc(Cc2ccccc2F)n1N,0% (inactive)
